Assay results from the supplement of paper PMC10338343.
± gives the standard deviation.

Assays:
[1] = system: MILI (PIWIL2) piRISC loaded with L1MC piRNA (26 nt); test: pre-steady-state target cleavage rate (min^-1); guide: L1MC piRNA 5'p-UAACUAAAUACUAUGCAAGCUGUAGG; higher = faster piRNA-guided slicing of the target;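 also: 1 nM active piRISC with 0.1 nM target library at 33 °C single turnover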
Method in brief: (§1)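 Reactions were run for 0–8 or 0–960 min at 33 °C in HEPES–potassium acetate buffer, combining 1 nM active affinity-purified piRISC with one synthetic guide, […] transcribed, DNA-blocked target RNA library and, in some cases, 500 nM GTSF1 partner protein. Sequencing of uncleaved targets followed, with normalisation to depth and to weakly complementary targets. Three trials were pooled, k3 was capped at 0.0001 min^-1, and the pre-steady-state cleavage rate was taken from a burst-and-steady-state fit.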

[2] = system: EfPiwi piRISC loaded with L1MC piRNA (26 nt); test: pre-steady-state target cleavage rate (min^-1); auxiliary factor: 500 nM Ephydatia muelleri Gtsf1; guide: L1MC piRNA 5'p-UAACUAAAUACUAUGCAAGCUGUAGG; MIWI and MILI are mouse PIWI proteins and EfPiwi is from a freshwater sponge; tags in brackets are library labels; higher = faster piRNA-guided slicing of the target
Method in brief: as §1

[3] = auxiliary factor: 500 nM mouse GTSF1
[4] = auxiliary factor: none (no GTSF1)

Sequence | pre-steady-state target cleavage rate [1, 3] | pre-steady-state target cleavage rate [1, 4] | pre-steady-state target cleavage rate [2]
UCCUGGAUGAGCUUGCAUUGUAUUAAGUUA | 0.0879 ± 0.017 | 0.00381 ± 0.0027 | 0.0041 ± 0.0035
UCCUGGAUGACUUGCAUAGUAUUUAGUUA | 0.171 ± 0.014 | 0.004 ± 0.0027 | 0.0058 ± 0.0023
UCCUCCUACAGCAACCAUAGUAUUUAGUUA | 0.21 ± 0.022 | 0.00404 ± 0.002 | 0.00322 ± 0.0025
UCCUGCUACAGGUUGCAUAGUAUUUAGUAA | 0.223 ± 0.024 | 0.0054 ± 0.0028 | 0.00478 ± 0.0019
UCCUCCUACUGCUAGCAUAGUAUUUAGUUA | 0.232 ± 0.015 | 0.006 ± 0.0021 | 0.0131 ± 0.004
UCCUGGUACAGCUUGCAUGUAUUUAGUUA | 0.0383 ± 0.0075 | 0.00417 ± 0.0024 | 0.0036 ± 0.0031
UCCUGGAUCAGCUUGACAUAGUAUUUAGUUA | 0.171 ± 0.019 | 0.00343 ± 0.0024 | 0.014 ± 0.0043
UCCUGCUACAGCUUGCAUAUUAUUUAGUUA | 0.11 ± 0.016 | 0.00413 ± 0.0024 | 0.0119 ± 0.0034
UCCUGGAUGUGUUUGCAUAGUAUUUAGUUA | 0.16 ± 0.019 | 0.00817 ± 0.0033 | 0.0181 ± 0.0055
UCCUCCUACAGCUAGCAUAGUAUUUAGUAA | 0.199 ± 0.023 | 0.00331 ± 0.0021 | 0.005 ± 0.0022
UCCUGGAAGAGCUUGCAUAGUAUUUAGUAA | 0.201 ± 0.014 | 0.00564 ± 0.0021 | 0.00426 ± 0.0021
UCCUGGAUCACCAUGCAUAGUAUUUAGUUA | 0.14 ± 0.019 | 0.00489 ± 0.0025 | 0.013 ± 0.0061
UCCUGGUACAGCUUGCAUAGUAUUUAUGUUA | 0.147 ± 0.036 | 0.0114 ± 0.0044 | 0.00329 ± 0.0024
UCCUGGAUGUCCGUUGCAUAGUAUUUAGUUA | 0.0604 ± 0.018 | 0.008 ± 0.0033 | 0.00412 ± 0.0033
UCCUGCUACUCGUUGCAUAGUAUUUAGUUA | 0.242 ± 0.014 | 0.0082 ± 0.0022 | 0.00936 ± 0.0038
UCCUGGAUGAGCUUGCAUAGUAUUUAGUA | 0.223 ± 0.025 | 0.00747 ± 0.0025 | 0.00405 ± 0.0032
UCCUGGUACAGCUUGCAUAGUAGUUAGUUA | 0.2 ± 0.034 | 0.00513 ± 0.0028 | 0.00515 ± 0.0021
UCCUCCUAAGCUUGCAUAGUAUUUAGUUA | 0.23 ± 0.015 | 0.00512 ± 0.002 | 0.0155 ± 0.0059
UCCUGGUACAGGUUGGAUAGUAUUUAGUUA | 0.303 ± 0.043 | 0.00912 ± 0.0032 | 0.00482 ± 0.0022
UCCUGGUACAGCUUGCAUAGUAGUUUAGUUA | 0.217 ± 0.028 | 0.00833 ± 0.003 | 0.0074 ± 0.0029
UCCUGGAACUGCUUGCAUAGUAUUUAGUAA | 0.171 ± 0.015 | 0.00419 ± 0.0025 | 0.00308 ± 0.0023
UCCUGCUACACCUUGCAUUGUAUUUAGUUA | 0.151 ± 0.014 | 0.0123 ± 0.004 | 0.00323 ± 0.0025
UCCUGGAUGUCCUUGCAUAGUGUUUAGUUA | 0.0572 ± 0.012 | 0.00445 ± 0.0025 | 0.00951 ± 0.0035
UCCUGCUACAGCUUGCGUAGUAUUUAGUUA | 0.206 ± 0.014 | 0.00688 ± 0.0029 | 0.0375 ± 0.011
UCCUGGAUGUGCUUGCAUAGUAUUUAGUUUA | 0.141 ± 0.015 | 0.00735 ± 0.0032 | 0.00801 ± 0.0032
UCCUGGUACAGCUUGGAUAGUAUUUAGUUA | 0.206 ± 0.024 | 0.0152 ± 0.0038 | 0.0049 ± 0.0027

Sequence | pre-steady-state target cleavage rate [1, 3] | pre-steady-state target cleavage rate [1, 4] | pre-steady-state target cleavage rate [2]
UCCUGGAUCAGCUAUGCAUAGUAUUUAGUUA | 0.281 ± 0.019 | 0.0057 ± 0.0026 | 0.106 ± 0.02
UCCUGGUACUGCAUGCAUAGUAUUUAGUUA | 0.222 ± 0.02 | 0.00932 ± 0.0034 | 0.0111 ± 0.0032
UCCUGCUACAGUUUGCAUAGUAUUUAGUUA | 0.296 ± 0.015 | 0.0106 ± 0.0023 | 0.0365 ± 0.011
UCCUGCUACAAGCUUGCAUAGUAUUUAGUUA | 0.157 ± 0.015 | 0.00805 ± 0.002 | 0.00475 ± 0.0013
UCCUGGAUCUGCUAGCAUAGUAUUUAGUUA | 0.168 ± 0.014 | 0.00596 ± 0.0019 | 0.0121 ± 0.0038
UCCUGCUUCAGCUUGCAUAGUAUUUAGUUA | 0.312 ± 0.019 | 0.0109 ± 0.0023 | 0.103 ± 0.025
UCCUCCUACAGCUUGCAUAGUAUUUAUUUA | 0.142 ± 0.019 | 0.00314 ± 0.0027 | 0.143 ± 0.053
UCCUGGAUCAGCUUGCAUAGUAUUUAGUAA | 0.24 ± 0.016 | 0.00751 ± 0.0025 | 0.00774 ± 0.0024
UCCUCACUACAGCUUGCAUAGUAUUUAGUUA | 0.259 ± 0.022 | 0.00971 ± 0.0027 | 0.0191 ± 0.0067
UCCUGGAUCAGCUAGCAUAGUAUUAAGUUA | 0.247 ± 0.019 | 0.00556 ± 0.0019 | 0.00318 ± 0.002
UCCUGCUACGCUUGCAUAGUAUUUAGUUA | 0.291 ± 0.025 | 0.0067 ± 0.0024 | 0.0122 ± 0.0033
UCCUGGAACAGUCUUGCAUAGUAUUUAGUUA | 0.26 ± 0.018 | 0.00993 ± 0.0026 | 0.00822 ± 0.0027
UCCUGGAACAGCUUGGAUAGUAUUUAGUAA | 0.198 ± 0.023 | 0.00431 ± 0.0019 | 0.00371 ± 0.002
UCCUCCUACAACUUGCAUAGUAUUUAGUUA | 0.266 ± 0.019 | 0.0079 ± 0.0018 | 0.0806 ± 0.024
UCCUCCUUGUGCUUGCAUAGUAUUUAGUAA | 0.147 ± 0.021 | 0.0033 ± 0.0024 | 0.00675 ± 0.0029
UCCUGGAUCAGCUUGCAUAGUAUUAUAGUUA | 0.283 ± 0.022 | 0.00669 ± 0.0028 | 0.0796 ± 0.024
UCCUGGAUCAGCUUGCAUAGUAUCUAGUUA | 0.205 ± 0.02 | 0.00466 ± 0.0024 | 0.0167 ± 0.005
UCCUCCAUACAGCUUGCAUAGUAUUUAGUUA | 0.171 ± 0.021 | 0.00652 ± 0.002 | 0.00733 ± 0.0027
UCCUGGUACAGCUUGCCUAGUAUUUAGUUA | 0.213 ± 0.019 | 0.00843 ± 0.0026 | 0.00475 ± 0.0026
UCCUGGAUGUCCUCUGCAUAGUAUUUAGUUA | 0.0405 ± 0.0082 | 0.00562 ± 0.0033 | 0.00412 ± 0.003
UCCUGGAUCAGCUUGCAUAGUAUUUAGUUG [g2:g22:cont:t1G] | 0.285 ± 0.018 | 0.00983 ± 0.0019 | 0.0209 ± 0.0054
UCCUCCUAGAGCUAGCAUAGUAUUUAGUUA | 0.218 ± 0.015 | 0.00391 ± 0.0022 | 0.0136 ± 0.0043
UCCUGCUACAGCAUGCAUAGUAAUUAGUUA | 0.225 ± 0.022 | 0.00692 ± 0.0027 | 0.007 ± 0.0024
UCCUGGAACAGCUUGCAUGGUAUUUAGUUA | 0.283 ± 0.022 | 0.00826 ± 0.0025 | 0.0141 ± 0.0045
UCCUGCUAGUGCUUGCAUAGUAUUUAGUUA | 0.0937 ± 0.017 | 0.00303 ± 0.0022 | 0.00363 ± 0.0014
